# Sampled rows, rich in hits. Any-hit rate of the full collection: about 7.1%.
# ATXN2 expr inh: reduces ATXN2 reporter expression in HEK-293 cells. hit rate 0.72% among 360,000. HEK-293 ATXN2-luciferase reporter, luminescence, 24 h. Potency, µM (titrated, usually from 57 µM), without a hit: at the highest dose activity change, negative = inhibition, usual class: inhibitors. AID 1745845; note: potency is the fitted concentration of half-maximal effect; % is set by controls: 0 for no effect and ±100 for the full control effect; nearly all actives have a fitted effect of over 55% in size
#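 qHTS (up to 57 uM final) was run with 24 h compound exposure of reporter cells at 37 °C. Each well was multiplexed: SteadyGlo luminescence measured ATXN2-luciferase expression after a fluorogenic Gly-Phe-AFC viability readout (25 uM final).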
# ATXN viability: reduces viability in counter-screen for ATXN expression inhibitors | S2 cells (HEK-293 line with an ATXN2-luciferase reporter) viability, CellTiter-Fluor protease fluorescence, 24 h | Potency, µM (highest dose often 56.7 µM), most hits filed as cytotoxic | hit rate 0.49% among 400,000; note: potency is the fitted concentration of half-maximal effect; nearly all actives have a fitted effect of over 40% in size
# MCF10A rerep: DNA re-replication induction in MCF 10a cells; Potency, µM (top dose mostly 46.1 µM), without a hit: at the top dose activity, positive = re-replication, actives largely listed as activators; MCF 10A DNA re-replication, Hoechst nuclear intensity, 48 h; hit rate 2.9% among 350,000; note: potency is the fitted concentration of half-maximal effect; % of control where 0% means no effect; nearly all actives have a fitted effect of over 50% in size
# PINK1 expr mod: PINK1 expression modulation. Potency, µM (highest dose often 76.6 µM), for inactives: top-dose activation (PINK1 increase), actives largely listed as activators. PINK1 immunofluorescence, high-content cytometry, 24 h. AID 624263. hit rate 0.2% among 410,000; active = well fitted activation curve with a large enough effect; inconclusive = small, poorly fitted or top-dose-only effect; cell line not stated here; note: potency is the fitted concentration of half-maximal effect; % of control where 0% means no effect; nearly all actives have a fitted effect of over 65% in size
#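 A stable cell line was treated with compounds at 5 concentrations for 24 hours, with CCCP as control. PINK1 levels and mitochondrial localization were measured by immunofluorescence with mitochondrial, cell and nuclear markers after fixation, read by laser-scanning cytometry.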
# IL1B secr inh: inhibitors of inflammasome signaling (IL-1 beta secretion); THP-1 LPS/ATP IL-1B secretion, AlphaLISA, 16 h; active compounds read low; activity change, % at 57.5 µM; hit rate 4.7% among 360,000; AID 743279; in the data active = activity change below about -50%; inconclusive = mostly about -30% to -49%; note: % is set by controls: 0 for no effect and ±100 for the full control effect
#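 Secreted IL-1B measured by AlphaLISA bead assay after 16 h compound exposure of THP-1 cells; compounds (final up to 57.5 uM) added 1 h before LPS (250 ng/mL) and ATP (1.25 mM) stimulation; lower signal means less secretion.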
# SW480 rerep: inducers of DNA re-replication in SW480 colon cancer cells. SW480 DNA re-replication, Hoechst DNA content imaging, 48 h. Potency, µM (highest dose often 46.1 µM), without a hit: top-dose re-replication activation, usual class: activators. hit rate 1.8% among 340,000. AID 624297; note: potency is the fitted concentration of half-maximal effect; % of control where 0% means no effect; nearly all actives have a fitted effect of over 55% in size
#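 Per well, 250 cells were exposed to pinned compound for 48 hr. Nuclear DNA was visualised with Hoechst (40 min, 37 C) and total object intensity recorded by fluorescence scanning.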
# * hit, by the source's call; i = inactive; ? = inconclusive; . = not tested or not shown; [ ] = dose if it differs, or a comment. Unless noted, calls come from the whole dose curve; as a rule, active = well fitted curve in the direction sought with a large enough effect; inconclusive = small, poorly fitted or top-dose-only effect, or another doubt; inactive = no such curve, though single readings can be large; an effect the other way counts as inactive or inconclusive.
SMILES,ATXN2 expr inh,ATXN viability,MCF10A rerep,PINK1 expr mod,IL1B secr inh,SW480 rerep
Nc1ccc(C(=O)N/N=C\c2ccc(OC(=O)c3ccccc3Cl)cc2)cc1,.,.,16%,5%,-16,-4%
Cc1c(C(=O)N(C)Cc2ccccc2)oc2c(Cl)cccc12,-14%,i,18µM*,10%,-4,21%
O=C(CCN1CCC2CCC(C2)C1)c1ccccc1 (centres undefined),7%,i,?,1%,-4,?
Cc1ccc2c(CNCc3ccc(C)o3)c(C(=O)O)n(Cc3ccccc3C)c2c1,7%,?,.,2%,.,.
Cc1ccccc1-c1cc(Nc2ccc(F)cc2)ncn1,.,.,.,2%,.,.
C/C(=C\c1ccccc1F)C(=O)c1c(C)cc(C)[nH]c1=O,-19%,i,-39%,1%,-68*,-1%
COCC(C)NC(=O)CCSc1nc(-c2ccc(OC)cc2)cc(C(F)(F)F)n1 (centres undefined),-12%,i,12%,0%,-57*,0%
Cc1ccc(S(=O)(=O)Nc2ccc(O)c3ccccc23)c(C)c1,-39%,?,21µM*,-3%,-81*,1%
Cc1cccc(NC(=O)c2ccc([N+](=O)[O-])o2)c1C,-2%,i,13µM*,-1%,-89*,7.3µM*
C#C[C@@]1(O)CC[C@@H]2[C@@H]3CCC4=CC(=O)CC[C@@H]4[C@H]3CC[C@]21CC,.,i,.,.,.,.
CCN(CC)c1ncnc2c1ncn2[C@H]1CN(Cc2ccco2)C[C@@H](CO)O1,13%,i,.,1%,-16,.
COc1ccc(C2NC(=O)c3ccccc3N2)c(OC)c1OC (centres undefined),.,i,.,8%,21,.
O=C(Nc1ccc(N2CCOCC2)c(Cl)c1)c1cc2ccccc2o1,?,.,13µM*,-1%,-78*,3%[9.22 µM]
COc1ccc(C(=O)/C=C/c2ccc(OC)c(CN3CCOCC3)c2)cc1,-21%,?,?,-3%,-100*,?
O=C(O)CCCC(=O)N1CCN(c2nc(-c3ccccc3)c3ccccc3n2)CC1,0%,.,6%,0%,4,?
O=C1C(Cl)=C(N2CCN(c3ccccc3[N+](=O)[O-])CC2)C(=O)c2ccccc21,-9%,?,?,-3%,-104*,16µM*
Cc1cccc(CS(=O)(=O)CC2Nc3ccc(C(=O)NCc4ccccc4Cl)cc3NC2=O)c1 (centres undefined),.,.,.,4%,.,.
Cc1ccc(N2CC(NC(=O)C3CC3)CC2=O)cc1C (centres undefined),.,.,.,1%,.,.
COc1cccc(C2=NN(C(C)=O)C(c3cn(-c4ccccc4)nc3-c3cccs3)C2)c1 (centres undefined),9%,i,.,0%,.,.
O=C1[C@H](Oc2ccccc2)[C@@H](c2ccccc2)N1c1ccncc1,?,.,?,2%,-104*,?
CCCCN(C(=O)CCC(=O)Nc1cc(C)on1)C(C(=O)NC1CCCC1)c1ccc(F)cc1 (centres undefined),-4%,i,?,0%,-77*,?
O=C(CC1C(=O)N(c2ccc(Cl)cc2)C(=S)N1CCc1ccncc1)Nc1ccc(F)cc1 (centres undefined),?,i,-13%,?,-63*,0%
O=C(N/N=C/c1cccc(O)c1)c1cc(-c2ccc3c(c2)OCO3)n[nH]1,.,?,14%,9%,-11,-9%
CCCn1c2ccc(C)cc2c2n[nH]c(=S)nc21,-17%,i,2%,6%,0,15µM*
O=C(NCCCN1CCN(CCCNC(=O)c2cccc(Cl)c2)CC1)c1cccc(Cl)c1,-9%,?,?,3%,-57*,1%
SMILES,ATXN2 expr inh,ATXN viability,MCF10A rerep,PINK1 expr mod,IL1B secr inh,SW480 rerep
Cc1nc(SCCC(=O)O)c2cc(-c3ccccc3)sc2n1,2µM*,i,11%,0%,-3,-3%
CCC(C(=O)NC(=O)NC(C)=O)c1ccccc1 (centres undefined),-3%,i,.,.,.,.
CCOC(=O)c1ccc(NC(=O)CN(C)S(=O)(=O)c2ccc(Br)s2)cc1,-18%,i,?,8%,-72*,-1%
CCOc1ccc(NCc2cccn2-c2nnc(N3CCC(C(=O)NCCOC)CC3)s2)cc1,.,.,.,0%,.,.
Fc1ccc(CNC(=S)Nc2cccc(C(F)(F)F)c2)cc1,-21%,i,23%,?,0,0%
Cc1onc(-c2c(F)cccc2Cl)c1C(=O)Nc1nccs1,1%,i,-1%,3%,17,-8%
O=C(Nc1cc(S(=O)(=O)N2CCCCC2)ccc1Cl)c1ccc(F)cc1,-8%,i,-29%,0%,-4,0%
N#Cc1c(NCCCO)nc(-c2ccccc2)c2c1CCCC2,2%,i,?,-1%,14,7%
CCN(C(=O)COC(=O)/C(=C/c1ccccc1)NC(C)=O)c1c(N)n(Cc2ccccc2)c(=O)[nH]c1=O,0%,i,-3%,1%,4,-4%
Cc1ccc(C(=O)Oc2cccnc2)cc1[N+](=O)[O-],.,i,18%,1%,0,0%
O=c1cc(N2CCOCC2)oc2c(-c3cccc4c3sc3ccccc34)cccc12,-18%,.,.,.,.,.
O=C(Nc1ccc(-c2nnc3n2CCCCC3)cc1)c1ccco1,1%,i,10%,1%,-4,4%
CNC(=O)c1cc(NC(=O)CCn2nc(-c3ccc(C)cc3)c3ccccc3c2=O)ccc1OC,-2%,i,12%,1%,-50*,-10%
CCn1cc(C(=O)OCC(=O)c2cc(C)n(-c3cccc(C(F)(F)F)c3)c2C)c(=O)c2ccc(C)nc21,2%,i,12%,?,-66*,-53%
CN(C)c1ccc(C=C2c3ccccc3-c3ccccc32)cc1,.,.,.,6%,.,.
Cc1cc(C)n2nc(C(=O)OCCOc3ccc(F)cc3)nc2n1,4%,i,-10%,-1%,-50*,-4%
CCOC(=O)N1C/C(=C\c2ccccc2)C(=O)/C(=C/c2ccccc2)C1,.,?,?,21%,?,?
O=C(Cn1cc(SCc2ccc(F)cc2)c2ccccc21)N1CCCCC1,.,.,.,3%,.,.
O=C(c1ccc(CS(=O)Cc2ccccc2Cl)o1)N1CCN(c2ccccn2)CC1 (centres undefined),-24%,i,4%,0%,42,-6%
Fc1ccc(C(NCCc2ccc(Cl)cc2)c2nnc(-c3ccccc3Cl)o2)cc1 (centres undefined),-3%,?,.,3%,.,.
COc1cccc2cc(-c3cc(=O)oc4cc(C)c(OCC(C)=O)cc34)oc12,-3%,i,20%,1%,39,6.5µM*
Cc1cc(C)c(C)c(S(=O)(=O)N2CCC(C(=O)Nc3ccc(S(=O)(=O)N4CCOCC4)cc3)CC2)c1C,-4%,i,?,4%,-4,20%
